Some test systems named below: TLK1; TLK2; TNIK; TNK1; TNK2; TNNI3K; TRKB.
Details in all cases: concentration: 1 μM, replicates: in singlicate; n = 1
The test system of a further experiment is T1, TIE2.
T1 construct: gene TEK

For another experiment, the system named is T2, TRKA.
T2 construct: gene NTRK1

In the next experiment the test system is T3, TRKC.
T3 construct: gene NTRK3
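Further: KINOMEscan kinase panel screen.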

With `Fc1cccc(CSc2nnc(-c3ccc4c(c3)CCO4)o2)c1`, the “%Inh” value with TIE2 was determined as 7%; in the experiment with TLK1, 0%; in the experiment with TLK2 it was 12%; in the experiment with TNIK, 0%; in the experiment on TNK1 it was 0%; with TNK2 it was 8%. In addition, the “%Inh” value is 6% with TNNI3K, 3% in the experiment with TRKA, 0% with TRKB and 28% with TRKC.

Regarding `Nc1ncnc2c1ncn2-c1ccc(Cl)cc1` [AH2635], the “%Inh” value in the experiment with TIE2, in the experiment with TLK1, in the experiment with TLK2, with TNIK, with TNK1 and in the experiment with TNK2 was 0% throughout. Moreover, the “%Inh” value in the experiment on TNNI3K worked out at 0%; in the experiment on TRKA, 14%; with TRKB it was 0%; in the experiment on TRKC, 16%.

Consider `Nc1n[nH]c2ncc(-c3ccccc3)cc12` [SB-517081], for which the “%Inh” value in the experiment on TIE2 is recorded as 0%; in the experiment with TLK1, 0%; with TLK2, 2%; in the experiment on TNIK it was 1%; in the experiment with TNK1, 0%; in the experiment on TNK2 it was 21%. Also, the “%Inh” value stood at 12% in the experiment on TNNI3K, 17% with TRKA, 37% in the experiment on TRKB and 31% with TRKC.

With `CC(C)(C)c1ccc(C(=O)Nc2cn3cc(-c4ccccc4)ccc3n2)cc1`, the “%Inh” value in the experiment on TIE2 came out at 0%; in the experiment with TLK1 it was 8%; in the experiment with TLK2, 0%; with TNIK, 18%; in the experiment with TNK1 it was 0%; in the experiment on TNK2, 6%. Further, the “%Inh” value is 6% in the experiment with TNNI3K, 0% in the experiment on TRKA, 7% in the experiment with TRKB and 3% in the experiment with TRKC.

`O=C(Nc1n[nH]c2cc(-c3ccccc3F)ccc12)C1CC1` [SB-733371]: the “%Inh” value in the experiment on TIE2 turned out to be 26%; in the experiment with TLK1, 2%; in the experiment with TLK2 it was 0%; in the experiment with TNIK, 76%; in the experiment with TNK1 it was 0%; in the experiment with TNK2 it was 0%. For the same compound, the “%Inh” value came out at 0% with TNNI3K, 53% in the experiment with TRKA, 0% with TRKB and 19% in the experiment with TRKC.

With `CN1C(=O)C(Nc2cc(Cl)c(O)c(Cl)c2)=C(c2ccc(Cl)cc2)C1=O` [SB-404321], the “%Inh” value turned out to be 0% with TIE2; 0% in the experiment with TLK1; 0% in the experiment on TLK2; 0% with TNIK; 22% in the experiment on TNK1; 0% in the experiment with TNK2. The “%Inh” value with TNNI3K came to 0%; in the experiment on TRKA it was 52%; with TRKB, 36%; in the experiment with TRKC it was 10%.

Regarding `COc1cc2nccc(Nc3ccc(OCc4ccc(NC(C)=O)cc4)cc3)c2cc1OC.Cl` [GW440135], the “%Inh” value was found to be 1% in the experiment with TIE2; 0% in the experiment on TLK1; 0% in the experiment with TLK2; 0% in the experiment on TNIK; 0% in the experiment with TNK1; 16% in the experiment on TNK2. The “%Inh” value with TNNI3K is given as 0%; in the experiment with TRKA, 37%; in the experiment with TRKB it was 0%; in the experiment with TRKC, 21%.

On to `Nc1nc(N)c2nc(-c3ccccc3)[nH]c2n1` [SKF-12778], for which the “%Inh” value is 0% in the experiment on TIE2; 0% with TLK1; 0% in the experiment with TLK2; 4% in the experiment with TNIK; 0% with TNK1; 13% with TNK2. Moreover, the “%Inh” value was determined as 28% with TNNI3K, 52% in the experiment with TRKA, 9% in the experiment with TRKB and 0% in the experiment on TRKC.

Turning to `CCCNC(=O)Nc1ccc(Oc2ncnc3ccn(C)c23)cc1`, the “%Inh” value with TIE2 is 7%; in the experiment with TLK1 it was 3%; in the experiment on TLK2, 0%; in the experiment with TNIK, 18%; in the experiment with TNK1, 0%; in the experiment on TNK2, 0%. Also, the “%Inh” value in the experiment with TNNI3K is reported as 0%; in the experiment with TRKA it was 0%; in the experiment on TRKB it was 0%; in the experiment on TRKC, 13%.

As to `CCc1ccc(-c2ccc3c(c2)-c2nn(C)cc2S(=O)(=O)N3C)cc1`, the “%Inh” value with TIE2 stood at 0%; with TLK1, 35%; in the experiment on TLK2, 0%; with TNIK it was 38%; in the experiment with TNK1, 14%; in the experiment on TNK2, 0%. Further, the “%Inh” value in the experiment on TNNI3K, with TRKA, with TRKB and in the experiment on TRKC was 0% each time.

For the compound `O=C(Nc1ccc2c(c1)OCO2)NC1CCN(c2ccnc(NCc3ccc(F)cc3)n2)CC1` [GSK1379859], the “%Inh” value in the experiment on TIE2 is recorded as 0%; with TLK1 it was 0%; in the experiment with TLK2, 0%; in the experiment on TNIK, 0%; in the experiment with TNK1, 0%; in the experiment on TNK2, 7%. The “%Inh” value is reported as 1% in the experiment with TNNI3K, 0% in the experiment with TRKA, 15% with TRKB and 6% in the experiment with TRKC.

`COc1cc(OC)cc(-c2cc3cnc(N)nc3nc2NC(=O)NC(C)(C)C)c1`: the “%Inh” value with TIE2 stood at 18%; in the experiment on TLK1, 0%; in the experiment on TLK2, 0%; with TNIK, 0%; in the experiment with TNK1, 14%; with TNK2, 100%. Besides, the “%Inh” value with TNNI3K, in the experiment with TRKA, with TRKB and in the experiment with TRKC was 0% each time.

Consider `Cc1ccccc1COc1cc(-n2cnc3cc(Cl)ccc32)sc1C(N)=O` [GW813349], for which the “%Inh” value is recorded as 0% with TIE2; 0% with TLK1; 0% with TLK2; 30% with TNIK; 12% in the experiment on TNK1; 0% in the experiment on TNK2. Besides, the “%Inh” value with TNNI3K was 0%; with TRKA it was 0%; with TRKB, 0%; with TRKC, 5%.

With `COc1ccc(-c2cc3c(C)nc(N)nc3n([C@H]3CC[C@H](OCCO)CC3)c2=O)cn1`, the “%Inh” value in the experiment on TIE2 stood at 0%; with TLK1, 14%; in the experiment with TLK2, 0%; with TNIK, 0%; with TNK1, 34%; with TNK2 it was 0%. Besides, the “%Inh” value in the experiment with TNNI3K came out at 1%; in the experiment with TRKA it was 0%; in the experiment on TRKB, 0%; in the experiment on TRKC, 0%.

In the case of `COc1ccc(-c2cc3c(C)nc(N)nc3n([C@H]3CC[C@H](O)CC3)c2=O)cn1`, the “%Inh” value with TIE2, in the experiment with TLK1, in the experiment with TLK2, with TNIK, in the experiment with TNK1 and in the experiment with TNK2 was 0% throughout. Further, the “%Inh” value with TNNI3K, in the experiment on TRKA, with TRKB and in the experiment with TRKC was 0% in each case.

With `Cc1cccc(-c2cc(-c3c[nH]nc3-c3ccccn3)ccn2)c1` [GW679395], the “%Inh” value was found to be 0% with TIE2; 0% in the experiment on TLK1; 0% in the experiment with TLK2; 59% with TNIK; 0% with TNK1; 4% in the experiment with TNK2. Besides, the “%Inh” value in the experiment with TNNI3K was found to be 9%; in the experiment with TRKA, 0%; in the experiment with TRKB, 13%; with TRKC it was 20%.

Regarding `COc1cc(Nc2nccc(N3CCC(NC(=O)C(C)c4ccc(Cl)cc4)C3)n2)cc(OC)c1OC` (centres unmarked) [GSK1379757], the “%Inh” value in the experiment with TIE2 worked out at 0%; in the experiment on TLK1, 0%; in the experiment on TLK2, 0%; in the experiment with TNIK, 0%; in the experiment on TNK1, 0%; with TNK2 it was 6%. Moreover, the “%Inh” value in the experiment on TNNI3K is 0%; in the experiment on TRKA, 63%; in the experiment with TRKB it was 0%; with TRKC, 43%.
